Only some compounds are listed: those with a hit (about 19% of all), similar ones and a draw of the others.
HT1080-NT tox = kills 2HG-producing HT-1080-NT fibrosarcoma cells; HT-1080-NT fibrosarcoma viability, CellTiter-Glo ATP luminescence, 48 h; hit rate 1.6% among 360,000; Potency, µM (series often up to 46.1 µM), inactives show at the top dose activity, negative = less viability, hits mostly cytotoxic;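 further: NT is the 2HG producing partner of a matched IDH1 knockdown line; potency means the concentration at half of the fitted maximal effect; 0% = DMSO-treated cells and -100% = media-only wells without cells; nearly all actives have a fitted effect of over 55% in size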
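Toxicity toward the 2HG-producing NT line was scored as %Activity, normalised to DMSO and no-cell wells, from CellTiter-Glo luminescence after 48 hours' treatment.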
HT1080 IDH1KD tx = HT-1080 IDH1 knockdown cell toxicity (counter line). HT-1080 IDH1 knockdown viability, ATP luminescence, 48 h. Potency, µM (titrated, usually from 46.1 µM), for inactives: top-dose activity, negative = toxicity, most hits filed as cytotoxic. hit rate 2% among 360,000. AID 686971;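 further: potency means the concentration at half of the fitted maximal effect; 0% = DMSO wells and -100% = cell-free medium wells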
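After a 2 h attachment period, IDH1KD HT-1080 cells took pin-transferred compound for 48 h at 37 °C; ATP-based luminescence after 10 min room-temperature reagent incubation reported viability.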
IL1B secr inh = inhibitors of inflammasome signaling (IL-1 beta secretion) | THP-1 LPS/ATP IL-1B secretion, AlphaLISA, 16 h; active compounds read low | activity change, % at 57.5 µM | hit rate 4.7% among 360,000 | AID 743279; in the data active means activity change below about -50%; inconclusive means mostly about -30% to -49%
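Secreted IL-1B measured by AlphaLISA bead assay after 16 h compound exposure of THP-1 cells; compounds (final up to 57.5 uM) added 1 h before LPS (250 ng/mL) and ATP (1.25 mM) stimulation; lower signal means less secretion.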
TDP1 cell noCPT = qHTS for Inhibitors of human tyrosyl-DNA phosphodiesterase 1 (TDP1): qHTS in cells in absence of CPT; hit rate 15% among 420,000; DT40 Tdp1-/- hTDP1 cells, no CPT, ATP luminescence, 48 h; Potency, µM (series often up to 46.2 µM), for the others: top-dose activity change, negative = growth inhibition, most hits filed as inhibitors; further: potency means the concentration at half of the fitted maximal effect; nearly all actives have a fitted effect of over 55% in size
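Compound effects on proliferation are scored in DT40 Tdp1-/-;hTDP1 cells in the absence of CPT. ATP levels (CellTiter-Glo luminescence) are recorded after a ≥48 hr, 37 °C incubation.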
DT40 TDP1 CPT = DT40-hTDP1 cell growth loss with CPT | chicken DT40 Tdp1-/-;hTDP1 cells + 20 nM CPT, ATP luminescence, 48 h | hit rate 12% among 420,000 | Potency, µM (highest dose often 46.2 µM), for inactives: at the top dose activity change, negative = growth inhibition, usual class: inhibitors; further: potency means the concentration at half of the fitted maximal effect; nearly all actives have a fitted effect of over 55% in size
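Chicken DT40 Tdp1-/- cells complemented with human TDP1, 400 cells/well, exposed to compounds plus 20 nM camptothecin for at least 48 h at 37 C; viability read as ATP content by CellTiter-Glo luminescence.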
Numbers without * were called inactive; i = inactive; ? = inconclusive; · = not tested or not shown. Unless noted, the call rests on the fitted dose curve; in most records, active means well fitted curve in the direction sought with a large enough effect; inconclusive means small, poorly fitted or top-dose-only effect, or another doubt; inactive means no such curve, though single readings can be large; an effect the other way counts as inactive or inconclusive. Unless noted, on the % scale 0 is the no-effect control and ±100 the full control effect.

SMILES	HT1080-NT tox	HT1080 IDH1KD tx	IL1B secr inh	TDP1 cell noCPT	DT40 TDP1 CPT
COc1ccc(S(=O)(=O)Nc2ccc(Nc3ccccc3)cc2)cc1	0%	0%	-24	?	21µM*
COc1cc2c(cc1NC(=O)CSc1nccn1C)oc1ccccc12	1%	-10%	-20	18µM*	?
CCOc1ccccc1N(CC(=O)NCCSCc1ccco1)S(=O)(=O)c1ccccc1	7%	0%	-12	?	?
Cc1onc(-c2c(F)cccc2Cl)c1C(=O)N1CCCc2ccccc21	?	?	17	18µM*	?
COc1ccc(C(=O)NCC(c2ccc3c(c2)OCO3)N2CCOCC2)cc1OC (centres undefined)	·	·	·	?	-23%
N#C/C(=N\Nc1ccccc1)C(N)=S	-2%	-9%	·	?	-25%
CCOc1ccc(CCNC(=O)c2cccc(S(=O)(=O)N3CC(C)OC(C)C3)c2)cc1OCC (centres undefined)	1%	1%	10	9.2µM*	?
Cc1ccc2nc(Nc3ccc(C)c(C)c3)c3nncn3c2c1	7%	25%	-6	21µM*	?
O=C(O)c1cc(S(=O)(=O)N2CCCc3ccccc32)ccc1Cl	15%	4%	24	0%	-8%
CCOC(=O)c1sc(NC(=O)Cn2nnc3sc4c(c3c2=O)CCC(C(C)(C)C)C4)nc1C (centres undefined)	0%	8%	18	-19%	22%
CC(C)=CCNc1ncnc2c1c(C#N)cn2C1OC(CO)C(O)C1O (centres undefined)	-5%	-16%	4	4.1µM*	5.8µM*
Clc1ccc(Oc2nc(N3CCOCC3)nc(N3CCOCC3)n2)cc1	12%	8%	-15	?	?
O=C(Cc1ccc(F)cc1)Nc1nnc(-c2ccc(F)cc2)o1	-21%	-25%	7	?	23µM*
COc1ccc2[nH]c3c(c2c1)CCN1C(=O)C(CC(=O)NCCN2CCOCC2)C[C@H](C(=O)N2CCCCC2)[C@@]31C (some centres undefined)	13%	10%	-6	-15%	-6%
COc1ccccc1NC(=O)c1ccccc1NS(C)(=O)=O	8%	17%	0	15µM*	?
CCn1c(=O)c2sccc2n2c(CCC(=O)N3CCN(c4ccccc4OC)CC3)nnc12	·	·	·	-24%	-20%
Cn1cnc(C(=O)NC2CCN(C(=O)OC(C)(C)C)CC2)c1C(=O)NC1CCN(C(=O)OC(C)(C)C)CC1	15%	6%	17	3%	3%
Cc1c(C)n(C)c2ccc(C(=O)NCCCN3CCCCC3)cc12	-9%	1%	-9	?	4%
COc1cc(C(=O)OCC(=O)Nc2ccc(C)cc2)cc(OC)c1OC	5%	-15%	3	?	-1%
CCOc1ccccc1N(C)C(=O)c1cc(S(=O)(=O)NCc2ccc(C)cc2)ccc1F	·	·	·	21µM*	18µM*
CCCn1c2ccccc2c2cnn(CC(=O)Nc3ccccc3OC)c(=O)c21	·	·	·	15µM*	23µM*
O=[N+]([O-])c1ccc(/C=N/Nc2ncc(Br)cn2)cc1	17%	11%	4	-11%	-4%
COC(=O)c1c(N)[nH]c(C(=O)c2ccccc2)c1-c1ccccc1Br	5%	3%	30	16µM*	?
CC(=O)N1c2ccc(S(=O)(=O)NCC3CCC(C(=O)NC4CCCCC4)CC3)cc2CC1C (centres undefined)	?	-24%	-8	2.9µM*	-19%
Cc1[nH]ncc1-c1ccccc1Cl	3%	4%	12	-17%	1%
SMILES	HT1080-NT tox	HT1080 IDH1KD tx	IL1B secr inh	TDP1 cell noCPT	DT40 TDP1 CPT
Cc1[nH]c2ccccc2c1C(Nc1nccs1)c1ccncc1 (centres undefined)	11%	9%	23	2%	-10%
Cc1ccc(S(=O)(=O)c2nc(-c3cccc(C)c3)oc2N2CCN(c3ccccc3)CC2)cc1	·	·	·	1.5µM*	?
Cc1cccc(/C(N)=N/OC(=O)N2c3ccccc3Sc3ccccc32)c1	-17%	-12%	0	21µM*	?
Cc1cnc(CNc2ncncc2-c2ccoc2)cn1	·	·	·	-23%	-10%
Cc1cc2c(cc1C)NC(CC(=O)Nc1ccccc1)C(=O)N2 (centres undefined)	·	·	·	26µM*	16µM*
COC(=O)c1c(C(=O)OC)c(-c2ccc(Cl)c(Cl)c2)n2c1CCC2	-11%	-5%	-25	?	21µM*
O=C(Nc1cccc(C(F)(F)F)c1)Nc1ccon1	0%	-1%	24	?	-27%
Cc1ccc(COC(=O)NCc2cccnc2)cc1	1%	13%	41	7%	-2%
O=c1c2ccccc2nc(-c2ccco2)n1CCc1ccc(O)cc1	-28%	-23%	1	5.8µM*	?
COc1ccc2nc(NC(=O)CS(=O)(=O)c3ccc(C)cc3)sc2c1	12%	2%	-3	?	?
O=C(C1=C[C@H](c2ccccc2)C[C@H](OCc2ccc(CO)cc2)O1)N1CCN(Cc2ccc3c(c2)OCO3)CC1	-29%	-27%	-53*	21µM*	?
CC1(C)C=C2C(=NN(c3ccccc3)C(N)=C2C#N)CO1	-15%	-1%	2	?	13µM*
Cc1ccc(S(=O)(=O)N2CCCC2)cc1C(=O)NCCN1CCOCC1	-1%	0%	14	-15%	-9%
COc1ccccc1OCCn1cc(C(=O)c2ccco2)c2ccccc21	-15%	-14%	-18	18µM*	?
CN1CCN(C(=S)c2ccc(-c3cccc([N+](=O)[O-])c3)o2)CC1	0%	-3%	-23	23µM*	-28%
N#CCCN(C(=O)c1ccc2c(=O)n3c(nc2c1)CCCCC3)c1ccccc1	8%	18%	0	-10%	?
CC(C)CCNC(=O)[C@H](Cc1ccccc1)N1Cc2ccccc2C1=O	8%	9%	-14	-11%	?
C/C(=N\NC(=S)NC1CCCCC1)c1cccc(C(F)(F)F)c1	25%	6%	58	23µM*	21µM*

Source: PubChem BioAssay
